This is an account of results in PubChem BioAssay AID648 (SRMLSC, 2007).

Hit rate of the full screen: of about 86,000 compounds, about 920 (1.1%) were called active.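 The calls were made as follows: active = viability at or below 30%; inactive = viability above 30%.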 The sample as a whole holds a higher share of actives than the screen did.

A short description of the assay: endothelial cell growth inhibition – HUVEC, 384-well, primary screen (AID 648).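 Also: 100% = median luminescence of DMSO-only cell control wells on each plate.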 As to conditions: HUVEC proliferation, CellTiter-Glo luminescence, 72 h; active compounds read low; screened at 10 µM (by protocol).
For `CCN1CCc2c(C#N)c(NCc3ccccc3)nc(NCCO)c2C1`, the viability was 79.7% (inactive).
As to `Cc1ccc(S(=O)(=O)/N=C(\CN2CCOCC2)N2CCOCC2)cc1`, the viability was 89.5% (inactive).
Then `OCCNc1nc2ccccc2n1-c1ncnc2sc3c(c12)CCC3`, with 4.2% (active); and `O=C(Nc1cccc(NC(=O)c2ccco2)c1)c1cnccn1`, with 83.6% (inactive); and `N#CCSc1nc2ccc(N3CCOCC3)cc2c(=O)n1CCc1ccccc1`, with 90.5% (inactive).
In the case of `O=C(NCc1ccccc1)C1CCCN(S(=O)(=O)c2cccs2)C1` (stereo not given), the viability is 93% (inactive).
Take `CCC1(C)Cc2c(sc3nc4n(c(=O)c23)CCCS4)CO1` (stereo not given): the viability is 101% (inactive).
Take `COc1ccc(-c2cc(C(F)(F)F)nc(S(C)(=O)=O)n2)cc1OC`: the viability was 13.2% (active).
As to `Cc1cccc(N2C(=O)c3cccnc3C2=O)c1`, the viability is 95.8% (inactive).
For `Cc1ccc(CN(C(=O)c2sc3ccccc3c2Cl)C2CCS(=O)(=O)C2)cc1` (stereo not given) the value was 80.5% (inactive); for `CCOC(=O)c1sc(NC(=O)CSc2nc(C)cc(C(F)(F)F)n2)c(C#N)c1C`, 88.5% (inactive); for `COCc1[nH][nH]c(=O)c1C=Nc1ccc(F)cc1F`, 86.9% (inactive).
As to `CCn1c(/C=C/c2ccc([N+](=O)[O-])o2)nc2ccccc2c1=O`, the viability is 4.01% (active).
Turning to `CCn1c(SCC(=O)Nc2ccc(S(=O)(=O)Nc3onc(C)c3C)cc2)nnc1-c1ccccc1`, the viability was 89.5% (inactive).
On to `Cc1ccc(NC(=S)NC(NC(=O)Cc2cccc3ccccc23)C(Cl)(Cl)Cl)cc1` (stereo not given), for which the viability was 4.6% (active).
Regarding `O=S(=O)(NCC1OCCc2ccccc21)c1ccccc1` (stereo not given), the viability is 104% (inactive).
With `OC(CNCC1CCCO1)Cn1c2ccc(Br)cc2c2cc(Br)ccc21` (stereo not given), the viability is 3.17% (active).
As to `CCCCOC(=O)Cn1c(=N)n(CCN(CC)CC)c2ccccc21`, the viability was 104% (inactive).
On to `Cn1c(N)c(C(=O)COC(=O)C23CC4CC(CC(C4)C2)C3)c(=O)n(C)c1=O`, for which the viability is 99.2% (inactive).
Take `CCCCCCc1cc2cc(-c3nnc(-c4cccc(OC)c4)o3)c(=O)oc2cc1O`: the viability was 31.1% (inactive).
Then `CC(Nc1nc(N2CCCC2)nc2ccccc12)c1ccccc1` (stereo not given), with 4.14% (active); and `COc1cccc(NC(=O)CN(C)S(=O)(=O)c2ccc(C)cc2)c1`, with 97.5% (inactive).
Consider `Cc1nc2cc(-c3ccc(F)cc3)nn2c(N2CCOCC2)c1C`, for which the viability was 98.8% (inactive).
`O=S(=O)(NC1CCCCC1)c1ccc(F)c2ccccc12`: the viability was 81.9% (inactive).
As to `CC(C)(C)n1nnnc1C(c1ccc(F)cc1)N1CCN(Cc2ccc3c(c2)OCO3)CC1` (stereo not given), the viability is 89% (inactive).
As for `COC(=O)C1C(=O)NCC1c1ccc(OC)cc1` (stereo not given), the viability is 93.7% (inactive).
Turning to `O=C1CCCCC(=O)c2ccccc2N1`, the viability is 98.7% (inactive).
Take `FC(F)(F)c1nnc2ccc(N3CCN(c4ccccc4)CC3)nn12`: the viability was 85.4% (inactive).
Turning to `COC(=O)c1ccccc1NC(=O)Cc1ccccc1OC`, the viability was 91.1% (inactive).
As for `O=[n+]1c2c(n([O-])c3cc(Br)ccc31)CCC2`, the viability was 94.2% (inactive).
As for `C/C(=N\NC(=O)c1nc(C)cc(C)n1)c1ccccc1`, the viability is 93.6% (inactive).
With `Cc1nnc(SCC(=O)N2CCN(c3ccccc3)CC2)n1-c1ccccc1`, the viability was 93.5% (inactive).
Regarding `O=C(CO/N=C/c1ccccc1O)NNC(=O)c1ccccc1Cl`, the viability is 97.1% (inactive).
As for `Cc1cc(C)n(-c2nc(SCC(=O)N3CCCC3)c3c4c(sc3n2)CCCC4)n1`, the viability was 16.2% (active).
For `COc1ccc(-c2cc(C(F)(F)F)nc(NCc3cccnc3)n2)cc1` the value was 88.9% (inactive); for `CCCCCCNC(=O)CSc1nccn1Cc1ccccc1`, 80.6% (inactive); for `COc1ccccc1N1CCN(Cc2nnnn2CCc2ccccc2)CC1`, 100% (inactive).
For `CN=C1SC(CC(=O)Nc2ccc(C(=O)O)cc2)C(=O)N1C` (stereo not given) the value was 88% (inactive); for `COc1ccc(-c2cc(C)nc3nc(N)nn23)cc1`, 86.4% (inactive).
In the case of `COn1c(=O)c(=O)n(OC)c2ccccc21`, the viability was 105% (inactive).
Take `Nc1c(C(=O)NCc2ccccc2)sc2nc3c(cc12)C(=O)CCC3`: the viability was 84.8% (inactive).
On to `O=C(NCCN1CCOCC1)c1c(F)c(F)c(F)c(F)c1F`, for which the viability is 94.7% (inactive).
On to `O=C(CSCc1c(F)cccc1Cl)NCC1CCCO1` (stereo not given), for which the viability is 101% (inactive).
Regarding `Cc1cc(NC(=O)CCC(=O)N(CC(=O)NCC2CCCO2)c2ccccc2C)no1` (stereo not given), the viability was 105% (inactive).
In the case of `CCn1nc(C)c(NC(=O)/C=C/c2ccc(OC)c(COc3ccc(Br)cc3)c2)c1C`, the viability was 10.6% (active).
With `O=C(O)CSc1nccn1-c1cccc(Cl)c1`, the viability is 105% (inactive).
For the compound `Oc1ccc2ccc3cccc[n+]3c2c1`, the viability is 97.5% (inactive).
Consider `COc1ccc(Nc2oc(-c3ccccc3Cl)nc2C#N)cc1`, for which the viability was 29.9% (active).
Then `CC(C)(C)C1CCc2c(sc3nc(SCC(N)=O)nc(N)c23)C1` (stereo not given), with 48.8% (inactive); and `Cc1ccc(C)c(NC2=NCC(=O)N2c2ccc3c(c2)OCCO3)c1`, with 103% (inactive); and `CCCOc1ccc(N2C(=O)CC(N(CCc3ccc(S(N)(=O)=O)cc3)C(C)=O)C2=O)cc1` (stereo not given), with 98% (inactive).
Turning to `Cc1cc(Br)ccc1NC(=O)C1CCCO1` (stereo not given), the viability is 90.3% (inactive).
Turning to `O=C(O)CCC(=O)NCc1ccc2[nH]c3c(c2c1)CCCC3`, the viability is 98.8% (inactive).
Then `O=C(COc1cc(Cl)c(Cl)cc1Cl)NC(=O)NC1CCCC1`, with 88.8% (inactive).
For `CC(C)NC(=O)C(=O)NCCN1CCN(S(=O)(=O)c2ccc(Cl)cc2)CC1` the value was 114% (inactive).
Then `Cc1ccc(CNC(=O)CCNS(=O)(=O)c2cccc3nonc23)cc1`, with 95.1% (inactive); and `C=CCn1c(SCC(=O)/C(C#N)=C(\C)N)nc2sc(C)c(C)c2c1=O`, with 28% (active); and `N#Cc1c(NC(=O)CSc2nc3ccccc3c(=O)n2Cc2ccco2)sc2c1CCCC2`, with 58.5% (inactive).
For `CC(C)(C)C(=O)Cn1c(NCCO)nc2ccccc21`, the viability was 95.1% (inactive).
On to `CN(C)CCNC(CC(=O)Nc1ccc(Cl)c(Cl)c1)C(=O)O` (stereo not given), for which the viability is 93.2% (inactive).
Then `O=C1CCCc2c1[nH]c1ccc(Br)cc21`, with 16.3% (active).
For `COc1ccc(-n2c(SCC(=O)Nc3sc4c(c3C#N)CCCC4)nnc2-c2ccc(O)cc2)cc1`, the viability is 3.66% (active).
As for `Cc1ccc(O/C=C2\OC(=O)c3ccccc32)cc1`, the viability was 98.2% (inactive).
With `CCc1c(-c2ccccc2)nc(N)c(C#N)c1-c1cccs1`, the viability is 102% (inactive).
For `COc1cc(CC(=O)NCc2cccs2)cc(OC)c1OC` the value was 98.3% (inactive).
In the case of `Cc1nc2ccccc2c(=O)n1CCCn1ccnc1`, the viability was 92.5% (inactive).
Turning to `c1ccc(-c2nc(NCc3ccco3)c3ccccc3n2)cc1`, the viability is 85.5% (inactive).
For `COc1ccc(CC(=O)Nc2ccc(-c3nnc(-c4ccc(C)cc4)o3)cc2)cc1` the value was 61.7% (inactive).
Then `Cc1nc(SCC(=O)Nc2cc(C)on2)c2c3c(sc2n1)CCCC3`, with 75.7% (inactive).
For `COc1ccccc1-c1nc(C#N)c(N2CCC(C(N)=O)CC2)o1`, the viability was 95.4% (inactive).
In the case of `C#CCNc1nc(C(C)C)nc2c1nnn2Cc1ccccc1F`, the viability is 127% (inactive).
With `Cc1cccc(Nc2ccccc2C(=O)NCc2ccco2)c1C`, the viability was 63.9% (inactive).
On to `O=C(O)CCN=C1CCc2ccccc2N1`, for which the viability was 95.7% (inactive).
Take `COc1ccc(NC(=O)/C(Cl)=C(/Cl)S(=O)Cc2ccc(C)cc2)cn1` (stereo not given): the viability was 1.52% (active).
As for `CCC(=O)NC(Nc1nc2ccc(C)cc2s1)(C(=O)OC)C(F)(F)F` (stereo not given), the viability is 101% (inactive).
As for `COc1ccccc1C(=O)N1CC2(C)CC1CC(C)(C)C2` (stereo not given), the viability is 94% (inactive).
Take `CCCCCN1CC(O)=C(c2nc(-c3ccc(Cl)cc3)cs2)C1=N`: the viability is 102% (inactive).
Turning to `CCN(CC)C(=O)CC1(c2ccccc2OC)CCOC(C(C)C)C1` (stereo not given), the viability was 103% (inactive).
`CCC1(C)Cc2c(sc3nc(SC)nc(N)c23)CO1` (stereo not given): the viability was 93.2% (inactive).
As for `COc1ccc(CCNC(=O)CN(c2ccccc2)S(C)(=O)=O)cc1OC`, the viability was 94.6% (inactive).
Consider `Cc1coc2c(O)cc3c(c12)OC1(N2CCCCC2)C(=O)NCCCC31` (stereo not given), for which the viability was 6.44% (active).
As to `Cc1ccc(-c2noc(CC(c3ccccc3)c3ccccc3)n2)cc1`, the viability is 135% (inactive).
Take `CC(=O)Oc1ccc(C(C)=O)c2c1OCCO2`: the viability was 82.4% (inactive).
For `CC(C)NS(=O)(=O)c1ccc(NC(=O)C2CCCCC2)cc1`, the viability is 106% (inactive).
Consider `C=C(C)COc1ccc(-c2n[nH]c(C)c2-c2ccccc2)c(O)c1`, for which the viability is 54% (inactive).
